In PubChem BioAssay (EPA / NIEHS):
Calls of active or inactive are those of the source. How the source made its calls: active means hit-call score of the fitted dose curve at least 0.9, where 1 is the maximum; inactive means score below 0.9.

Columns and labels:
Conditions in all cases: mRNA level, 48 h; actives raise or lower the signal
CYP2C8 (gene 1558) = test: LTEA_HepaRG_CYP2C8: Life Technologies and Expression Analysis (LTEA) Assay for CYP2C8 using HepaRG (AID 2283483)
How it was run: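 Differentiated HepaRG cells in serum-free induction medium exposed 48 h in duplicate to 8 half-log concentrations from 100 uM in 0.5% DMSO. CYP2C8 mRNA by qRT-PCR normalized to ACTB, GAPDH, POLR2A; bidirectional fit versus DMSO.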

CYP2C9 (gene 1559) = test: LTEA_HepaRG_CYP2C9: Life Technologies and Expression Analysis (LTEA) Assay for CYP2C9 using HepaRG (AID 2283484)
How it was run: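 Differentiated human HepaRG cells in serum-free induction medium were exposed 48 h to chemicals in 8-point half-log series from 100 uM (0.5% DMSO), in duplicate. CYP2C9 mRNA was measured by qRT-PCR, normalized to ACTB/GAPDH/POLR2A, with bidirectional fitting versus DMSO.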

CYP2E1 (gene 1571) = test: LTEA_HepaRG_CYP2E1: Life Technologies and Expression Analysis (LTEA) Assay for CYP2E1 using HepaRG (AID 2283485)
How it was run: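 HepaRG cells in serum-free induction medium exposed 48 h to test chemicals, 8 half-log concentrations up to 100 uM in 0.5% DMSO, duplicate. CYP2E1 mRNA by qRT-PCR, normalized to ACTB, GAPDH, POLR2A; bidirectional fit versus DMSO.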

CYP4A11 (gene 1579) = test: LTEA_HepaRG_CYP4A11: Life Technologies and Expression Analysis (LTEA) Assay for CYP4A11 using HepaRG (AID 2283486)
How it was run: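 HepaRG, 48 h chem exposure, 8 conc (100 uM top, half-log), 0.5% DMSO vehicle; qRT-PCR readout, housekeeping-gene normalized; bidirectional curve fit vs DMSO baseline.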

[1] = read-out: Cytochrome P450 3A4 (Homo sapiens) (UniProt P08684); test: LTEA_HepaRG_CYP3A4: Life Technologies and Expression Analysis (LTEA) Assay for CYP3A4 using HepaRG (AID 2283487)
How it was run: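 Differentiated HepaRG cells, plated 48 h, then dosed 48 h in serum-free induction medium with 0.5% DMSO, 8 half-log concentrations up to 100 uM, duplicate. CYP3A4 mRNA by qRT-PCR, normalized to ACTB/GAPDH/POLR2A; bidirectional fit versus DMSO.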

[2] = read-out: DNA damage-inducible transcript 3 (DDIT3), DDIT3 (gene 1649); test: LTEA_HepaRG_DDIT3: Life Technologies and Expression Analysis (LTEA) Assay for DNA damage-inducible transcript 3 (DDIT3) using HepaRG (AID 2283488)
How it was run: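 Differentiated human HepaRG cells in serum-free induction medium were exposed in duplicate for 48 h to 8 concentrations (top 100 uM, half-log steps, 0.5% DMSO). DDIT3 mRNA measured by TaqMan qRT-PCR, normalized to ACTB/GAPDH/POLR2A; bidirectional fit versus DMSO.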

[3] = read-out: Pro-epidermal growth factor (Homo sapiens) (UniProt P01133); test: LTEA_HepaRG_EGF: Life Technologies and Expression Analysis (LTEA) Assay for Epidermal growth factor (EGF) using HepaRG (AID 2283489)
How it was run: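 HepaRG, 48 h dosing, 100 uM top, half-log x8, 0.5% DMSO. Readout: TaqMan qRT-PCR (Fluidigm array), housekeeping-normalized. Gain or loss of signal fit vs DMSO.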

[4] = read-out: Early growth response protein 1 (EGR1) transcription factor, EGR1 (gene 1958); test: LTEA_HepaRG_EGR1: Life Technologies and Expression Analysis (LTEA) Assay for Early growth response protein 1 (EGR1) transcription factor using HepaRG (AID 2283490)
How it was run: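 Differentiated HepaRG cells in serum-free induction medium exposed 48 hours, duplicate, to 8 half-log concentrations up to 100 uM in 0.5% DMSO. EGR1 mRNA measured by TaqMan qRT-PCR, normalized to ACTB, GAPDH, POLR2A; bidirectional fit versus DMSO.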

[5] = read-out: Ezrin (EZR), EZR (gene 7430); test: LTEA_HepaRG_EZR: Life Technologies and Expression Analysis (LTEA) Assay for Ezrin (EZR) using HepaRG (AID 2283491)
How it was run: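 EZR transcript levels came from Fluidigm qRT-PCR and were normalized to three housekeeping genes after 48 h chemical exposure of HepaRG cells. Dosing used an 8-point half-log series with a 100 uM top concentration in 0.5% DMSO, tested in duplicate; both directions were fitted versus vehicle.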

[6] = read-out: Cytochrome P450 3A7 (Homo sapiens) (UniProt P24462); test: LTEA_HepaRG_CYP3A7: Life Technologies and Expression Analysis (LTEA) Assay for CYP3A7 using HepaRG (AID 2283492)
How it was run: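 Human HepaRG liver cells, 48 h post-plating, switched to serum-free induction medium and exposed in duplicate for 48 h. Dosing: 100 uM top, half-log dilutions, 8 points, 0.5% DMSO vehicle. Read-out: CYP3A7 mRNA, gain or loss fitted against DMSO baseline.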

CYP3A5 (gene 1577) = test: LTEA_HepaRG_CYP3A5: Life Technologies and Expression Analysis (LTEA) Assay for CYP3A5 using HepaRG (AID 2283493)
How it was run: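 Differentiated HepaRG cells in serum-free induction medium were dosed 48 h with test chemicals (8-point half-log series, top 100 uM, 0.5% DMSO, duplicate). CYP3A5 mRNA measured by qRT-PCR, normalized to ACTB, GAPDH, POLR2A; bidirectional fit versus DMSO.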

[7] = read-out: Fatty Acid-Binding Protein 1 (FABP1), FABP1 (gene 2168); test: LTEA_HepaRG_FABP1: Life Technologies and Expression Analysis (LTEA) Assay for Fatty Acid-Binding Protein 1 (FABP1) using HepaRG (AID 2283494)
How it was run: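 Differentiated human HepaRG cells exposed 48 h in serum-free induction medium to eight half-log concentrations up to 100 uM (0.5% DMSO), duplicate. FABP1 mRNA by qRT-PCR, normalised to ACTB, GAPDH, POLR2A; bidirectional fitting against DMSO.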

[8] = read-out: Cytochrome P450 4A22 (Homo sapiens) (UniProt Q5TCH4); test: LTEA_HepaRG_CYP4A22: Life Technologies and Expression Analysis (LTEA) Assay for Cytochrome P450 4A22 (CYP4A22) using HepaRG (AID 2283495)
How it was run: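 Readout is CYP4A22 transcript induction or loss, quantified by qRT-PCR and normalized to ACTB, GAPDH and POLR2A. Human HepaRG cells receive test chemicals for 48 h at eight half-log concentrations from 100 uM in 0.5% DMSO.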

[9] = read-out: Cytochrome P450 7A1 (Homo sapiens) (UniProt P22680); test: LTEA_HepaRG_CYP7A1: Life Technologies and Expression Analysis (LTEA) Assay for Cytochrome P450 7A1 (CYP7A1) using HepaRG (AID 2283496)
How it was run: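 Gene expression endpoint in human HepaRG liver cells treated for 48 h with test chemicals (up to 100 uM, 0.5% DMSO). Values come from bidirectional concentration-response fitting versus DMSO.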

[10] = read-out: Glutathione S-Transferase (GSTA2), GSTA2 (gene 2939); test: LTEA_HepaRG_GSTA2: Life Technologies and Expression Analysis (LTEA) Assay for Glutathione S-Transferase (GSTA2) using HepaRG (AID 2283497)
How it was run: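 Differentiated human HepaRG cells were exposed in duplicate for 48 h in serum-free induction medium, 8 points from 100 uM top in half-log steps, 0.5% DMSO. GSTA2 mRNA was measured by TaqMan qRT-PCR, normalized to ACTB, GAPDH and POLR2A; bidirectional fit versus DMSO.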

[11] = read-out: Glutamate-cysteine ligase catalytic (GCLC), GCLC (gene 2729); test: LTEA_HepaRG_GCLC: Life Technologies and Expression Analysis (LTEA) Assay for Glutamate-cysteine ligase catalytic (GCLC) using HepaRG (AID 2283498)
How it was run: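 Differentiated HepaRG cells exposed 48 h in serum-free induction medium, eight-point half-log series topping at 100 uM in 0.5% DMSO, duplicates. GCLC mRNA by qRT-PCR normalized to ACTB, GAPDH and POLR2A, fitted bidirectionally versus DMSO.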

[12] = read-out: growth arrest and DNA damage 45 (GADD45G), GADD45G (gene 10912); test: LTEA_HepaRG_GADD45G: Life Technologies and Expression Analysis (LTEA) Assay for growth arrest and DNA damage 45 (GADD45G) using HepaRG (AID 2283499)
How it was run: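 Gain or loss of GADD45G mRNA, quantified by TaqMan qRT-PCR against three housekeeping genes, is fitted in both directions relative to 0.5% DMSO. Human HepaRG cultures receive test chemical for 48 h at up to 100 uM.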

[13] = read-out: Glutamate-cysteine ligase regulatory (GCLM), GCLM (gene 2730); test: LTEA_HepaRG_GCLM: Life Technologies and Expression Analysis (LTEA) Assay for Glutamate-cysteine ligase regulatory (GCLM) using HepaRG (AID 2283500)
How it was run: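 Differentiated human HepaRG cells exposed 48 h in serum-free induction medium to 8-point half-log concentrations (top 100 uM, 0.5% DMSO), in duplicate. GCLM mRNA quantified by qRT-PCR, normalized to ACTB, GAPDH, POLR2A; bidirectional fitting versus DMSO.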

[14] = read-out: Heat shock 70 kDa protein 1 (HSPA1A), gene 3303; test: LTEA_HepaRG_HSPA1A: Life Technologies and Expression Analysis (LTEA) Assay for Heat shock 70 kDa protein 1 (HSPA1A) using HepaRG (AID 2283502)
How it was run: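 Differentiated human HepaRG cells in serum-free induction medium were exposed in duplicate for 48 h to eight concentrations (top 100 uM, half-log steps, 0.5% DMSO). HSPA1A mRNA was quantified by qRT-PCR, normalized to ACTB, GAPDH and POLR2A, and fitted bidirectionally against DMSO.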

[15] = read-out: Glutathione S-transferase M3 (GSTM3), GSTM3 (gene 2947); test: LTEA_HepaRG_GSTM3: Life Technologies and Expression Analysis (LTEA) Assay for Glutathione S-transferase M3 (GSTM3) using HepaRG (AID 2283501)
How it was run: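 HepaRG, plated 48 h, then serum-free induction medium; test chemical 48 h, duplicate; 100 uM top, half-log x8, 0.5% DMSO. Read-out: GSTM3 mRNA (TaqMan qRT-PCR, Fluidigm array). Bidirectional fit vs DMSO.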

Measured: AC50

Sequence of Cytochrome P450 3A7 (Homo sapiens) (P24462 whole entry, looked up): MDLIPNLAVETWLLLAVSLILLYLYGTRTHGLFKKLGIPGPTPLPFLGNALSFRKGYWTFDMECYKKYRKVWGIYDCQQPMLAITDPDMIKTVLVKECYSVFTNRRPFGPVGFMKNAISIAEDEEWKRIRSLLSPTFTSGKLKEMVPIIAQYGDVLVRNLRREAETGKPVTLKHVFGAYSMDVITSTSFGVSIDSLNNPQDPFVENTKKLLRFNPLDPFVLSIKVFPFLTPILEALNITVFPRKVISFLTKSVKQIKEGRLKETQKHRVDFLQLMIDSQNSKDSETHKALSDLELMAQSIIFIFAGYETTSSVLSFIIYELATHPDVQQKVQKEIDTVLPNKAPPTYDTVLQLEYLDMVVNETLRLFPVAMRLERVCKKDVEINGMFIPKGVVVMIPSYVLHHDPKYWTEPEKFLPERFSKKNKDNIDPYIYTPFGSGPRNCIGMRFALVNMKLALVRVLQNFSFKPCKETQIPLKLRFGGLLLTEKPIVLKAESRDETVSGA
Sequence of Cytochrome P450 3A4 (Homo sapiens) (P08684 whole entry, looked up): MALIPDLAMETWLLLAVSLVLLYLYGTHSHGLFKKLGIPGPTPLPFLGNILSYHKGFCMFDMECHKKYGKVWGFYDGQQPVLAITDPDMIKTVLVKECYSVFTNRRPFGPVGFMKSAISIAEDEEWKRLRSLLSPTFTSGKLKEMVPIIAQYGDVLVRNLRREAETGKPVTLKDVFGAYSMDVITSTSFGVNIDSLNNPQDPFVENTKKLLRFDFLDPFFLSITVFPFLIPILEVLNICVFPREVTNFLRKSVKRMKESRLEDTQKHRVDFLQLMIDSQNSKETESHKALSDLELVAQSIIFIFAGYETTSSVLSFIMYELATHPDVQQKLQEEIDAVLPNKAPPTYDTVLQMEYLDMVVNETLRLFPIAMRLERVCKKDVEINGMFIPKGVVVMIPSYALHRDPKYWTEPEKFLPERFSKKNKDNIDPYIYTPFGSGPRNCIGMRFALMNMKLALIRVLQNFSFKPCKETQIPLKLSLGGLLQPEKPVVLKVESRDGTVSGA

CN1COCN(Cc2cnc(Cl)s2)C1=N[N+](=O)[O-]
active: [1] 38.8 µM
inactive: CYP2C8 (gene 1558) | CYP2C9 (gene 1559) | CYP2E1 (gene 1571) | CYP4A11 (gene 1579) | [2] | [3] | [4] | [5] | [6] | CYP3A5 (gene 1577) | [7] | [8] | [9] | [10] | [11] | [12] | [13] | [14]

CCCCOC(=O)[C@@H](C)Oc1ccc(Oc2ccc(C#N)cc2F)cc1
active: CYP4A11 (gene 1579) 32.4 µM
inactive: CYP2C8 (gene 1558) | CYP2C9 (gene 1559) | CYP2E1 (gene 1571) | [1] | [2] | [3] | [4] | [5] | [6] | CYP3A5 (gene 1577) | [7] | [9] | [10] | [11] | [12] | [13] | [14]

CCOP(=S)(OCC)SCCSCC
active: [1] 22.2 µM
inactive: CYP2C8 (gene 1558) | CYP2C9 (gene 1559) | CYP2E1 (gene 1571) | CYP4A11 (gene 1579) | [2] | [3] | [4] | [5] | [6] | CYP3A5 (gene 1577) | [7] | [9] | [10] | [11] | [12] | [13] | [14]

O=c1ccc(=O)[nH][nH]1
inactive: CYP2C8 (gene 1558) | CYP2C9 (gene 1559) | CYP4A11 (gene 1579) | [1] | [2] | [3] | [4] | [5] | [6] | [7] | [8] | [9] | [10] | [12] | [13] | [15] | [14]
active: CYP2E1 (gene 1571) 16 µM

CNC(=O)ON=C(SC)C(=O)N(C)C
active: CYP2C8 (gene 1558) 0.0994 µM
inactive: CYP2C9 (gene 1559) | CYP2E1 (gene 1571) | CYP4A11 (gene 1579) | [1] | [2] | [3] | [4] | [5] | [6] | CYP3A5 (gene 1577) | [7] | [8] | [9] | [10] | [11] | [12] | [13] | [14]

CSC1=N[C@@](C)(c2ccccc2)C(=O)N1Nc1ccccc1
active: CYP2C8 (gene 1558) 34.6 µM | CYP2C9 (gene 1559) 33.8 µM | CYP2E1 (gene 1571) 20.9 µM | CYP4A11 (gene 1579) 27.1 µM | [1] 67.6 µM | [2] 28 µM | [4] 31.9 µM | [5] 13.1 µM | [6] 25.6 µM | [7] 53.8 µM | [8] 30.6 µM | [9] 38 µM | [10] 33.9 µM | [12] 13.5 µM | [13] 25 µM
inactive: [3] | [11] | [14]
